From PubChem BioAssay (EPA / NIEHS) come the findings set out here.

Values joined by “and” are separate entries in the source; they are usually repeats but may differ in a detail not shown here. Equal entries are not always repeated. More than one record can exist for a structure, and the calls need not agree. Active and inactive are the calls of the source. How the source made its calls: active means hit-call score of the fitted dose curve at least 0.9, where 1 is the maximum; inactive means score below 0.9.

A word on the AC50: it is the concentration giving half of the maximal activity seen.

The test deals with Heat shock factor protein 1 (Homo sapiens) (UniProt Q00613). Description: ATG_HSE_CIS: Attagene CIS-FACTORIAL HepG2 Assay for human Heat Shock Transcription Factor 1 (HSE) (AID 2282953). As to conditions: HepG2 HSE cis-reporter, Attagene RNA transcription; actives raise or lower the signal. The procedure: ATG_CIS is a cell-based, multiplexed-readout assay that uses HepG2, a human liver cell line, with measurements taken at 24 hours after chemical dosing in a 24-well plate.ATG_HSE_CIS is one of 52 assay component(s) measured or calculated from the ATG_CIS assay. It is designed to make measurements of mRNA induction, a form of inducible reporter, as detected with fluorescence intensity signals by Reverse transcription polymerase chain reaction (RT-PCR) and Capillary electrophoresis technology.Data from the assay component ATG_HSE_CIS was analyzed into 1 assay endpoint. This assay endpoint, ATG_HSE_CIS, was analyzed with bidirectional fitting relative to DMSO as the negative control and baseline of activity. Using a type of inducible reporter, measures of mRNA for gain or loss-of-signal activity can be used to understand the reporter gene at the transcription factor-level as they relate to the gene HSF1. Furthermore, this assay endpoint can be referred to as a primary readout, because this assay has produced multiple assay endpoints where this one serves a reporter gene function. To generalize the intended target to other relatable targets, this assay endpoint is annotated to the dna binding intended target family, where the subfamily is heat shock protein.
Heat shock factor protein 1 (Homo sapiens), sequence (Q00613 whole entry, looked up): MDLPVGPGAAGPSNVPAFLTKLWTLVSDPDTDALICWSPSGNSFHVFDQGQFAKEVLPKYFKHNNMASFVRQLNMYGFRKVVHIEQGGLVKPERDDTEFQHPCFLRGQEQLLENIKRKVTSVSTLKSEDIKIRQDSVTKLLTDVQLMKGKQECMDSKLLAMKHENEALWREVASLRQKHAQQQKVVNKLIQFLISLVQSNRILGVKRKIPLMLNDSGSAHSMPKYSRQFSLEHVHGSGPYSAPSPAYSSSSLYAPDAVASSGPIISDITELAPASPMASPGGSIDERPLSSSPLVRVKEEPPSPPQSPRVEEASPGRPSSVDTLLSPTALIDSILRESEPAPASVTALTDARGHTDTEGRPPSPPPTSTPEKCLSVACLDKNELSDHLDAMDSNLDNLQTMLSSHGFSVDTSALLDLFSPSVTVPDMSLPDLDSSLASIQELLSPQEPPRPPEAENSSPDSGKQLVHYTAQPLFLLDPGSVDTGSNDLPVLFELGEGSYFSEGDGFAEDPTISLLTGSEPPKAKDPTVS
Human liver HepG2 cells are transiently transfected with multiple reporter transcription units (MRTUs) in 6-well plates using FuGene 6 reagent (Roche; 3 ml FuGene/1 mg DNA). The MRTU constructs are regulated by a cis-regulating element (promoter). […] A major difference between the CIS and TRANS system is that in CIS activities of endogenous TFs are measured, whereas the TRANS assay evaluates changes in activities of exogenous, chimeric NR-Gal4 proteins. […] At the end of 24 hour incubation, total RNA was isolated using TriZol reagent (Invitrogen). The isolated RNA is then reverse-transcribed using oligo(dT) primer and Mo-MLV reverse transcriptase (Invitrogen) with DNAse I (Ambion) treatment for 30 min. The one-tenth of the produced cDNA was amplified by PCR using Taq DNA polymerase (Invitrogen) and two reporter sequence-specific primers. The PCR products were fluorescently labeled by primer extension with 6-arboxyfluorescein (6-FAM) 5'-labeled reporter sequence-specific primer (2 min at 95 C, 20 s at 68 C and 10 min at 72 C) and these products were digested with 5U of HpaI (New England Biolabs) for 2h at 37 C. The fragments were purified using Qiaquick PCR columns (Qiagen), analyzed on an ABI 3130xL genetic analyzer (Applied Biosystems) with peak positions identified by using a set of X-rhodamine (ROX)-labeled MapMarker1000 molecular weight standards (BioVentures). The raw capillary electrophoresis data was processed using Attagraph software (Attagene).
`CC(C)(C)c1ccc(CSc2cnn(C(C)(C)C)c(=O)c2Cl)cc1`: the half-maximal activity concentration (AC50) is 21.8 µM (active). On to `COC(=O)c1ccccc1C(=O)OC`, for which the result was inactive. Take `COc1cnc(OC)n2nc(NS(=O)(=O)c3c(OCC(F)F)cccc3C(F)(F)F)nc12`: the compound was classed as inactive.

For `CCCN(CCC)c1c([N+](=O)[O-])cc(S(N)(=O)=O)cc1[N+](=O)[O-]`, the result was inactive.

As for `CCCCNC(=O)OCC#CI`, the AC50 is 25.6 µM (active) and the result was inactive. On to `CC(C)Oc1cc(-n2nc(C(C)(C)C)oc2=O)c(Cl)cc1Cl`, for which the concentration at half-maximal activity (AC50) was 50 µM (active). In the case of `CCON=C(CC)C1=C(O)CC(c2c(C)cc(C)cc2C)CC1=O` (stereo not given), the result was inactive. Same read-out and setting: the value for `CC1COC(Cn2cncn2)(c2ccc(Oc3ccc(Cl)cc3)cc2Cl)O1` (stereo not given) was “inactive”. As to `OC(c1ccc(Cl)cc1)(c1cncnc1)c1ccccc1Cl` (stereo not given), the AC50 is 69 µM (active) and the compound was classed as inactive.

For `CC(C)C1(C)N=C(c2nc3ccccc3cc2C(=O)O)NC1=O` (stereo not given), the compound was called inactive.

Turning to `Oc1ccccc1-c1ccccc1`, the AC50 was 189 µM (active) and the result was inactive.

`CCOC(=O)C(Cl)Cc1cc(-n2nc(C)n(C(F)F)c2=O)c(F)cc1Cl` (stereo not given): the outcome was inactive. Same read-out and setting: the value for `COC(=O)N(OC)c1ccccc1COc1ccn(-c2ccc(Cl)cc2)n1` was “inactive”; that for `CCc1nn(C)c(C(=O)NCc2ccc(C(C)(C)C)cc2)c1Cl` was “inactive”; that for `O=C(O)COc1nc(Cl)c(Cl)cc1Cl` was “inactive”. Turning to `C=CCC1=C(C)[C@@H](OC(=O)[C@@H]2[C@@H](C=C(C)C)C2(C)C)CC1=O`, the compound was called inactive. With `O=C(Nc1ccccc1)Nc1ccnc(Cl)c1`, the compound was classed as inactive.

`COP(=S)(OC)Oc1nc(Cl)c(Cl)cc1Cl`: the result was inactive.

In the case of `CON(C)C(=O)Nc1ccc(Cl)c(Cl)c1`, the compound was called inactive. On the same count and under the same terms, the value for `CCNc1nc(Cl)nc(NC(C)C)n1` was “inactive”; that for `CN(C)C(=S)SSC(=S)N(C)C` was “inactive”.

Regarding `CNC(=S)S`, the AC50 was 83 µM (active) and the result was inactive.

As for `CC(Oc1ccc(Cl)cc1Cl)C(=O)O` (stereo not given), the call was inactive. Still for that read-out and setting: the value for `CCOC(=O)CC(SP(=S)(OC)OC)C(=O)OCC` (stereo not given) was “inactive”; that for `Cc1ccc(-c2c(Cl)nc(C#N)n2S(=O)(=O)N(C)C)cc1` was “inactive”; that for `O=C(O)c1nc(Cl)ccc1Cl` was “inactive”. `Fc1ccc(Oc2ccnc3cc(Cl)cc(Cl)c23)cc1`: the call was inactive.

For `COC(=O)C(C)Oc1ccc(Oc2ccc(Cl)cc2Cl)cc1` (stereo not given), the result was inactive. Still for that read-out and setting: the value for `N#CC(CCc1ccc(Cl)cc1)(Cn1cncn1)c1ccccc1` (stereo not given) was “inactive”. Regarding `CCCC1COC(Cn2cncn2)(c2ccc(Cl)cc2Cl)O1` (stereo not given), the result was inactive. Still for that read-out and setting: the value for `C#CCOS(=O)OC1CCCCC1Oc1ccc(C(C)(C)C)cc1` (stereo not given) was “inactive”. With `C=CCC1=C(C)C(OC(=O)C2C(C=C(C)C)C2(C)C)CC1=O` (stereo not given), the AC50 was 74.8 µM (active) [middle of 6 runs].

Turning to `COC(=O)C=C(C)OP(=O)(OC)OC`, the call was inactive. On the same count and under the same terms, as for `CS/C(C)=N/OC(=O)N(C)SN(C)C(=O)O/N=C(\C)SC`, the entry is “inactive”.

Turning to `CO/C=C(/C(=O)OC)c1ccccc1Oc1cc(Oc2ccccc2C#N)ncn1`, the compound was classed as inactive; the AC50 is 168 µM (active) and 155 µM (active) and 170 µM (active).
